About 83,000 compounds went through this panel and 20% of them were active in at least one assay; those are over-represented in the sample as a whole.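 Note: values are percent growth. 100 is the growth of untreated cells, values between 100 and 0 indicate rising inhibition; between -100 and 0 indicates cell death.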 A number with no mark means an inactive call. Activity calls are given as the source filed them. Rule for the calls: active = growth percent below 10; inactive = the rest.

Holding throughout (experiment): NCI-60 one-dose screen, 48 h (100 = growth as untreated, 0 = no growth, -100 = all killed)
Common to all, as to details: 10 µM unless noted

Assay [1] has as its system T-47D breast.
For assay [2], the system named is BT-549 breast.
Assay [3] has as its system MDA-MB-435 melanoma.
The test system of assay [4] is SW-620 colon.
Assay [5] concerns MCF7 breast.
For assay [6], the system named is HCT-116 colon.
Assay [7] deals with HCC-2998 colon.
Assay [8] deals with KM12 colon.

In the case of `COc1ccc(/C=C(\C#N)n2nnc3ccccc32)cc1`, the growth in assay [1] was 50.1%; in assay [2], 21.6%; in assay [3] it was -40.1% (active); in assay [4] it was 12.8%; in assay [5], 9.96% (active); in assay [6] it was 4.97% (active). Besides, the growth in assay [7] is -2.35% (active); in assay [8], 1.79% (active).
As to `CCN(CC)CCNc1ccc(C)c2sc3cc(C)ccc3c(=O)c12`, the growth in assay [1] is 66.5%; in assay [2], 68.3%; in assay [3], 37.3%; in assay [4], 43.6%; in assay [5] it was 43.7%; in assay [6], 23.1%. The results for the growth in assay [7] and in assay [8] were 66.4% and 60.1%, respectively.
In the case of `COc1ccc(/C=C2\COc3ccc(O)cc3C2=O)c(OC)c1`, the growth is 56.4% in assay [1]; 57.8% in assay [2]; -30% (active) in assay [3]; 54.9% in assay [4]; 54.7% in assay [5]; 61.9% in assay [6]. Besides, the growth in assay [7] is 89.2%; in assay [8], 24.8%.
Regarding `COc1ccc(CN2C(=O)/C(=C\c3cc(OC)c(OC)c(OC)c3)c3ccccc32)cc1`, the growth was -2.48% (active) in assay [1]; 24.5% in assay [2]; -10.9% (active) in assay [3]; -40.3% (active) in assay [4]; 7.23% (active) in assay [5]; -93.8% (active) in assay [6]. Also, the results for the growth in assay [7] and in assay [8] were 16.9% and -23.7% (active), respectively.
As to `CCCCC1COc2cccc3c(SCC(=O)N(C)c4cccc(Cl)c4)cc[n+]1c23` (configuration not stated), the growth in assay [1] is 107%; in assay [2] it was 107%; in assay [3], 120%; in assay [4] it was 110%; in assay [5], 94.3%; in assay [6], 104%. Also, the figures for the growth in assay [7] and in assay [8] were 104% and 103%, respectively.
`CCN(CC)CCOC(=O)Nc1ccccc1Cl`: the growth is 98.6% in assay [1]; 81.3% in assay [2]; 108% in assay [3]; 101% in assay [4]; 101% in assay [5]; 72.7% in assay [6]. The growth in assay [7] is 101%; in assay [8], 103%.
For `COc1cc2oc3cc(C)oc(=O)c3c2cc1OC`, the growth is 89.8% in assay [1]; 109% in assay [2]; 97.7% in assay [3]; 103% in assay [4]; 98% in assay [5]; 90.4% in assay [6]. For the same compound, the growth in assay [7] is 92.4%; in assay [8], 105%.
On to `Cn1cc(-c2ccc3ncc(-c4ccc(CC(=O)Nc5cc(C(C)(C)C)nn5C)cc4)cc3c2)cn1`, for which the growth was -3.95% [30 µM] (active) in assay [1]; -2.02% [30 µM] (active) in assay [2]; 2.73% [30 µM] (active) in assay [3]; 22.2% [30 µM] in assay [4]; 2.17% [30 µM] (active) in assay [5]; 20.4% [30 µM] in assay [6]. Further, the growth in assay [7] was 29.6% [30 µM]; in assay [8], -40.1% [30 µM] (active).
Regarding `CC(C)OCCCNCC(=O)Nc1ccc(S(=O)(=O)c2ccc(NC(=O)CNCCCOC(C)C)cc2)cc1`, the growth was 103% in assay [1]; 102% in assay [2]; 101% in assay [3]; 87.6% in assay [4]; 85.8% in assay [5]; 81.3% in assay [6]. The growth in assay [7] was 73.8%; in assay [8] it was 99.8%.
Take `COc1ccc(-c2nnc(-c3ccc4c(c3)nc(-c3ccccc3)n4C3CCCCC3)o2)cc1`: the growth in assay [1] was 4.1% (active); in assay [2] it was 30.9%; in assay [3], 59.6%; in assay [4], 71.3%; in assay [5], 33.2%; in assay [6] it was 34.7%. The figures for the growth in assay [7] and in assay [8] were 81.5% and 39.9%, respectively.
For `COc1cc2c(cc1OC)-c1ccc3cc4c(cc3c1N(CCCN1CCCCC1)C2)OCO4`, the growth in assay [1] is 59.2%; in assay [2] it was 40.7%; in assay [3], 69.6%; in assay [4] it was 38%; in assay [5] it was 46.3%; in assay [6] it was 24.6%. For the same compound, the values for the growth in assay [7] and in assay [8] were 80.9% and 48.5%, respectively.
As to `Cc1cn(C2CCCCC2)c(=O)[nH]c1=O`, the growth in assay [1] is 108%; in assay [2], 102%; in assay [3], 108%; in assay [4] it was 109%; in assay [5] it was 108%; in assay [6], 107%. For the same compound, the growth is 112% in assay [7] and 117% in assay [8].
For `COc1cc(-c2cc(-c3ccc(Nc4nc(Nc5ccccc5)nc(Nc5ccc(Cl)cc5)n4)cc3)nc(N)n2)cc(OC)c1OC`, the growth was 38.4% in assay [1]; 71.1% in assay [2]; 63.5% in assay [3]; 87.2% in assay [4]; 35.5% in assay [5]; 34.9% in assay [6]. The growth was 58.2% in assay [7] and 52.4% in assay [8].
In the case of `O=C1CSC(c2ccccc2)N1c1ccccc1` (configuration not stated), the growth in assay [1] was 103%; in assay [2], 103%; in assay [3] it was 108%; in assay [4], 94.5%; in assay [5], 96.6%; in assay [6], 99.9%. The growth in assay [7] was 115%; in assay [8] it was 98.4%.

(Values after PubChem BioAssay (NCI).)
